Screens as filed in PubChem BioAssay.
TDP1 cell CPT: DT40-hTDP1 cell growth loss with CPT; chicken DT40 Tdp1-/-;hTDP1 cells + 20 nM CPT, ATP luminescence, 48 h; Potency, µM (top dose mostly 46.2 µM), for the others: top-dose activity change, negative = growth inhibition, actives largely listed as inhibitors; 12% of 420,000 active; AID 686979; also: nearly all actives have a fitted effect of over 55% in size
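Cell growth measured by CellTiter-Glo luminescence after a minimum 48 h, 37 C compound exposure with 20 nM CPT in Tdp1-knockout DT40 cells stably expressing hTDP1, seeded 400/well; qHTS titration format.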
KAT2A inh: GCN5L2 (KAT2A) acetyltransferase inhibition. AID 504327. GCN5L2 HAT assay, ThioGlo1 CoA-SH fluorescence. Q92830. 0.21% of 390,000 active. Potency, µM (series often up to 58.9 µM), inactives show top-dose activity change, negative = inhibition, actives largely listed as inhibitors
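qHTS, 1536-well. 20nM enzyme, pH 7.5 HEPES/EDTA/Tween-20 buffer; 15 min compound preinc., RT. Start: 75uM H3(1-25), 70uM AcCoA, 50uM ThioGlo1. Read Ex340/Em540 at t=0 (autofluorescence flag) and t=20 min.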
TDP1 block: blocks human tyrosyl-DNA phosphodiesterase 1; Q9NUW8; recombinant TDP1, AlphaScreen DNA substrate cleavage; Potency, µM (series often up to 130 µM), for the others: top-dose activity change, negative = inhibition, usual class: inhibitors; 0.28% of 350,000 active; AID 485290; also: nearly all actives have a fitted effect of over 40% in size
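Enzyme-compound mixtures sat 15 min at room temperature, followed by a 5 min reaction with 15 nM final substrate and 10 min with AlphaScreen beads. Recombinant human Tdp1 was used at 1 nM final.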
PLK1 PBD inh: blocks phosphopeptide binding to human PLK1 polo-box domain. Plk1 PBD binding of FITC phosphopeptide, fluorescence polarization. Potency, µM, without a hit: max response, negative = inhibition, most hits filed as inhibitors. P53350. 2.8% of 360,000 active; also: series mostly up to about 57 µM; nearly all actives have a fitted effect of over 65% in size
DT40 TDP1 no CPT: qHTS for Inhibitors of human tyrosyl-DNA phosphodiesterase 1 (TDP1): qHTS in cells in absence of CPT. 15% of 420,000 active. Potency, µM (series often up to 46.2 µM), for the others: at the highest dose activity change, negative = growth inhibition, hits mostly inhibitors. DT40 Tdp1-/- hTDP1 cells, no CPT, ATP luminescence, 48 h; also: nearly all actives have a fitted effect of over 55% in size
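Compound effects on proliferation are scored in DT40 Tdp1-/-;hTDP1 cells in the absence of CPT. ATP levels (CellTiter-Glo luminescence) are recorded after a ≥48 hr, 37 °C incubation.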
VDR inh: inhibitors of human vitamin D receptor; P11473; VDR-SRC2-3 peptide fluorescence polarization, 2 h; Potency, µM, for the others: max response, negative = inhibition, usual class: inhibitors; 0.93% of 400,000 active; AID 504847
Target sequence (P11473 whole entry, looked up): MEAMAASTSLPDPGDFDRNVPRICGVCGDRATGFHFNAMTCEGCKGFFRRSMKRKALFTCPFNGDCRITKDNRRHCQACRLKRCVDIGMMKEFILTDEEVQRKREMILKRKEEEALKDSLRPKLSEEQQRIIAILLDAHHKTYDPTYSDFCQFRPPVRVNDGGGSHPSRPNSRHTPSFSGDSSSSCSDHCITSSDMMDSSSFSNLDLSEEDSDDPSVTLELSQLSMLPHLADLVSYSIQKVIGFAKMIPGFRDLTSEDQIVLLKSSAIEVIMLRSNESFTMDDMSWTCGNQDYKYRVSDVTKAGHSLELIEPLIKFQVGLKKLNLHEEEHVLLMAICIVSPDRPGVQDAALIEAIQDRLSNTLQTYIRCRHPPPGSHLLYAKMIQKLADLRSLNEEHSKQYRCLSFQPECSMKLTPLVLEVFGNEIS
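Measured by FP: displacement of SRC2-3 coactivator peptide from VDR by library compounds, following a two-hour ambient incubation.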
An asterisk follows results filed as active; ? = inconclusive; · = no result shown; [ ] = dose if it differs, or a comment. A selection: hits, their analogues and other compounds. The true share with any hit is near 18%. Calls follow the shape of the dose curve; as a rule, active = well fitted curve in the direction sought with a large enough effect; inconclusive = small, poorly fitted or top-dose-only effect, or another doubt; inactive = no such curve, though single readings can be large; an effect the other way counts as inactive or inconclusive. % is scaled to controls: 0 for no effect and ±100 for the full control effect; potency is read from the fitted curve at half-maximal effect.

SMILES	TDP1 cell CPT	KAT2A inh	TDP1 block	PLK1 PBD inh	DT40 TDP1 no CPT	VDR inh
CCOc1ccc(OC(=O)c2sc3ncn(Cc4cccc(F)c4)c(=O)c3c2C)cc1	?	-5%	-8%	·	?	19%
CCC(=O)NCCc1nc2cc(NC(=O)c3ccco3)ccc2n1C	9%	-3%	·	-10%	3%	-1%
O=S1(=O)N[C@@H](CC2=CCCCC2)C2CCCCC2O1 (some centres undefined)	-6%	-23%	·	-14%	-46%	-1%
CCOc1ccc(NC(=O)NC2CCS(=O)(=O)C2)cc1 (centres undefined)	23%	-3%	·	-1%	3%	-15%
O=C(COc1ccccc1-c1nc(-c2ccccc2)no1)Nc1ccc([N+](=O)[O-])cc1	-13%	-3%	9%	·	2%	8%
CCN(CC)CCN(C(=O)c1ccco1)c1nc2ccc(Cl)cc2s1	?	-6%	5%	·	?	-3%
Cc1ccc(S(=O)(=O)NCC(=O)NCCc2c[nH]c3ccccc23)cc1C	?	4%	3%	-9%	?	0%
CNc1nc(Oc2cccc(F)c2)c2sccc2n1	-24%	·	·	6%	-26%	·
CCOc1ccc(CNC(=O)c2ccccc2NC(=O)C2=CSCCO2)cc1	?	?	1%	24µM*	?	?
Cc1ncc2c(c1CNS(=O)(=O)N(C)C)CCN(C(=O)c1ccc(F)cc1Cl)C2	1%[9.04 µM]	·	·	·	-13%	·
Cc1ccc(-n2c(=O)c3c(cnn3C)n(CC(=O)Nc3c(C)cccc3C)c2=O)cc1	-10%	3%	9%	·	-10%	-10%
Cc1cccc(C)c1-n1c(C)nn(Cc2ccc([N+](=O)[O-])cc2)c1=O	-3%	-10%	7%	-9%	?	0%
O=C(NCCSCc1ccccc1)c1cc(S(=O)(=O)N2CCOCC2)ccc1F	12µM*	2%	0%	?	?	6%
COc1ccc(NS(=O)(=O)c2ccc(NC(=O)C3CC3)cc2)cc1	8.2µM*	-13%	2%	-3%	9.2µM*	-9%
O=C1C(Sc2ccccc2)=C[C@@]2(O)CC[C@@H](O)[C@]1(Sc1ccccc1)[C@H]2O	5.2µM*	·	·	?	5.8µM*	·
N=c1c2c(n(Cc3ccc(Cl)c(Cl)c3)c3c1CCC3)CCCC2	2.9µM*	-15%	1%	-12%	2.6µM*	-5%
O=C(NCCS(=O)(=O)N1CCN(c2ccccc2)CC1)C12CC3CC(CC(C3)C1)C2	26µM*	·	·	-5%	21µM*	·
CCc1ccc(CN2CCC(Oc3ccc(C(=O)N4CCCCC4)cc3)CC2)cc1	?	-1%	3%	-7%	15µM*	-6%
Cc1ccc(NC(=O)COC(=O)c2cccc(C)c2[N+](=O)[O-])cc1S(=O)(=O)N1CCCCC1	16µM*	-11%	3%	-12%	?	23%
CCn1c(SCC(=O)Nc2cccc(C)c2)nc2nc3c(cc2c1=O)COC(C)(C)C3	26µM*	-1%	8%	2%	18µM*	8%
CC(=O)N(Cc1ccc(F)cc1)c1cccc(C)c1C	?	-5%	-3%	-4%	21µM*	14%
CNC(=O)C1CCC(Cn2c(=O)c3sccc3n(Cc3ccccc3)c2=O)CC1 (centres undefined)	?	-4%	-1%	·	?	1%
N=C(N)n1cccn1	-2%	4%	·	·	-1%	2%
Cc1csc(=O)n1CC(=O)OCC(=O)c1ccc(Br)cc1	-2%	-1%	·	-11%	-14%	-14%
CC1CN(C(=O)N2c3ccccc3Sc3ccccc32)C(C)CC1=O (centres undefined)	?	-5%	-1%	-6%	?	16%
SMILES	TDP1 cell CPT	KAT2A inh	TDP1 block	PLK1 PBD inh	DT40 TDP1 no CPT	VDR inh
O=C(NCC(=O)N1CCN(C/C=C/c2ccccc2)CC1)c1ccc(Br)cc1	16µM*	0%	2%	-8%	8.2µM*	-2%
Cc1ccc(C(=O)OCc2nc3ccsc3c(=O)[nH]2)o1	-2%	-1%	·	-10%	-1%	1%
COC(=O)C1C=CC(OC2OC(COC(C)=O)C(OC(C)=O)C(OC(C)=O)C2OC(C)=O)n2c(=O)n(-c3ccccc3)c(=O)n21 (centres undefined)	0.73µM*	·	·	-25%	0.82µM*	?
N#C/C(=C\c1ccc(N2CCOCC2)o1)c1nc2ccccc2[nH]1	?	-29%	12%	66%	23µM*	-1%
S=c1nc[nH]c2c1ncn2C1CCCO1 (centres undefined)	-20%	-1%	9%	27µM*	?	?
O=C(CSc1ccc(-c2ccccn2)nn1)N1CCCC1	?	0%	-3%	13µM*	?	71µM*
CCCCN1C(=O)C(O)(CC(=O)c2ccccc2OC)c2ccccc21 (centres undefined)	-2%	0%	0%	-12%	-4%	-6%
COc1ccc(Cl)cc1NC(=S)Nc1cccnc1	-5%	-7%	0%	-20%	-10%	22%
CN(C(=O)CN1C(=O)/C(=C/c2ccccc2F)SC1=S)C1CCS(=O)(=O)C1 (centres undefined)	18µM*	-6%	9%	-18%	?	-8%
Cc1ccc(O)c(C(=O)CC(=O)c2cccc(F)c2)c1	2.3µM*	-3%	7%	-13%	2.6µM*	-5%
CCN1C(=O)[C@H]2[C@@H](c3ccc(C)cc3)N[C@]3(CCCN(Cc4ccc(Cl)cc4)C3=O)[C@H]2C1=O	?	·	·	-15%	21µM*	·
C[C@H](CO)N1C[C@H](C)[C@@H](CN(C)C(=O)Nc2ccc3c(c2)OCO3)Oc2c(NC(=O)Nc3ccc(C(F)(F)F)cc3)cccc2C1=O	13µM*	-7%	3%	-4%	?	-16%
Cc1ccc(-c2nnc(SCCC(=O)Nc3ccccc3)n2C)cc1	-24%	·	·	·	-16%	·
NCCCN(Cc1ccccc1)c1ccc(Br)cn1	11µM*	·	·	·	?	3%
O=C(/C=C/c1ccco1)NC(=S)Nc1cc(-c2nc3ccccc3s2)ccc1Cl	12µM*	43%	2%	-29%	23µM*	?
CC(C)(C)NC(=O)C(c1cccs1)N(CC1CCCO1)C(=O)c1ccc(-c2ccccc2)[nH]1 (centres undefined)	23µM*	-14%	8%	-3%	21µM*	-15%
O=[N+]([O-])c1ccccc1/C=C/c1ccnc2ccccc12	?	·	·	·	14µM*	·
O=C(CCc1nnc(COc2ccccc2)o1)NC1(c2ccccc2)CC1	-1%	0%	1%	-1%	1%	2%
COc1cccc(N2CCc3c(C)nc4ccc(Cl)cc4c32)c1	10µM*	-22%	·	-3%	7.3µM*	-21%
CCOC(=O)c1ccc(N/C=C/C(=O)C(C)(C)C)cc1	-12%	-8%	-1%	-9%	-14%	-23%
CC(C)(C)C(C(=O)n1cccc1C#N)c1ccccc1 (centres undefined)	?	-14%	-8%	?	-16%	-5%
CCCNC(=O)c1nc(C)n(-c2cc(Cl)ccc2Cl)n1	-6%	-2%	5%	21µM*	-24%	0%
